Records with an inconclusive call do not appear. The source made the active and inactive calls. Unless noted, calls come from the whole dose curve; as a rule, active = well fitted curve in the direction sought with a large enough effect in the repeat runs; inconclusive = weak or mixed curves; inactive = no such curve, though single readings can be large; an effect the other way counts as inactive or inconclusive.
Columns and labels:
[1] = qHTS assay to identify small molecule HDAC inhibitors - cell viability counter screen (AID 1259365); note: series mostly up to about 92 µM; nearly all actives have a fitted effect of over 50% in size
Method in brief: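 Wild-type HCT-116 cells, 1,500/well, cultured overnight, then compound-treated 2 h at 37 C. Viability measured as ATP luminescence with CellTiter-Glo after 30 min at room temperature.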

[2] = qHTS assay to identify small molecule agonists of the sonic hedgehog signaling (Shh) pathway - cell viability counter screen (AID 1259366); note: nearly all actives have a fitted effect of over 50% in size
Method in brief: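 NIH/3T3-derived Gli1-Luc reporter cells, 2,000 per well, received compound after 4 h and were treated about 23 h at 37C. Viability measured in the same wells by CellTiter-Fluor fluorescence after 1 h.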

[3] = qHTS assay to identify small molecule antagonists of the sonic hedgehog signaling (Shh) pathway - cell viability counter screen (AID 1259367); note: nearly all actives have a fitted effect of over 55% in size
Method in brief: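 CellTiter-Fluor signal in conditioned medium-stimulated 3T3 Gli1-Luc cells, 23 hr compound exposure, 37C.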

[4] = qHTS assay to identify small molecule agonists of the sonic hedgehog signaling (Shh) pathway (AID 1259368; calls by dose curve;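 note: NIH/3T3-derived 3T3Gli1-Luc cells carrying a stable Gli1-driven firefly luciferase reporter; series mostly up to about 92 µM; nearly all actives have a fitted effect of over 15% in size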)
Method in brief: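 Cells of a mouse NIH/3T3 clone stably expressing luciferase under the Gli1 transcriptional response element are exposed to test chemicals for 24 hr at 37 C. Pathway activation is detected as a rise in luminescence.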

[5] = biological target: Estrogen receptor beta (Homo sapiens) (UniProt Q92731); assay: qHTS assay to identify small molecule agonists of the estrogen receptor beta (ER-beta) signaling pathway (AID 1259377; active = well fitted activation curve with a large enough effect in the signal ratio in the repeat runs, not every such curve was filed as active; the % refers to the signal ratio)
Method in brief: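 ER-beta-UAS-bla HEK293T cells in medium with 2% charcoal-stripped FBS were exposed to compounds for 16 h at 37C. Beta-lactamase reporter activity was read as fluorescence after 2 h with LiveBLAzer B/G FRET substrate at room temperature.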

[6] = biological target: Estrogen receptor beta (Homo sapiens) (UniProt Q92731); assay: qHTS assay to identify small molecule antagonists of the estrogen receptor beta (ER-beta) signaling pathway (AID 1259378; active = well fitted inhibition curve with a large enough effect in the signal ratio in the repeat runs, not every such curve was filed as active; the % refers to the signal ratio)
Method in brief: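 Antagonist mode: compounds added to beta-lactamase reporter HEK293T ER-beta-UAS cells stimulated with E2 (1nM final), 16 hr at 37C. LiveBLAzer B/G FRET substrate, 2 hours room temperature, fluorescence read-out.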

[7] = qHTS assay to identify small molecule agonists of the androgen receptor (AR) signaling pathway in the presence of an antagonist - cell viability counter screen (AID 1259379);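 note: MDA-kb2 human breast cancer cells carrying an MMTV luciferase reporter; series mostly up to about 92 µM; nearly all actives have a fitted effect of over 25% in size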
Method in brief: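 Cytotoxicity is assessed by CellTiter-Fluor in MDA-kb2 cells carrying an MMTV-driven luciferase reporter. Cells receive 3.0uM nilutamide plus compounds at 15 concentrations and incubate 16 hr at 37C without CO2 before fluorescence reading.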

[8] = qHTS assay to identify small molecule agonists of the estrogen receptor beta (ER-beta) signaling pathway - cell viability counter screen (AID 1259380); note: nearly all actives have a fitted effect of over 30% in size
Method in brief: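 Cytotoxicity is measured in parallel with the reporter screen: after 16 hr compound exposure at 37C and a 2 hr LiveBLAzer step, CellTiter-Glo is added to the same ER-beta-UAS-bla HEK293T wells and luminescence read after 30 min.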

[9] = qHTS assay to identify small molecule antagonists of the sonic hedgehog signaling (Shh) pathway (AID 1259369; calls by dose curve; note: nearly all actives have a fitted effect of over 45% in size)
Method in brief: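 Cells are plated and held 4hr at 37 C, compounds (DMSO) are pinned in, conditioned medium is added to stimulate the pathway, and after 24hr luciferase reagent is added for 30min before luminescence is read.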

[10] = biological target: Androgen receptor (Homo sapiens) (UniProt P10275); assay: qHTS assay to identify small molecule agonists of the androgen receptor (AR) signaling pathway in the presence of an antagonist (AID 1259381; calls by dose curve; note: nearly all actives have a fitted effect of over 15% in size)
Method in brief: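 Agonist-mode confirmation screen: human MDA-kb2 cells stably expressing luciferase under an MMTV promoter bearing AR and GR response elements, co-treated with 3.0uM nilutamide (final). Luminescence measured after 16hr compound incubation.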
% is set by controls: 0 for no effect and ±100 for the full control effect.

Estrogen receptor beta (Homo sapiens), sequence (Q92731 whole entry, looked up): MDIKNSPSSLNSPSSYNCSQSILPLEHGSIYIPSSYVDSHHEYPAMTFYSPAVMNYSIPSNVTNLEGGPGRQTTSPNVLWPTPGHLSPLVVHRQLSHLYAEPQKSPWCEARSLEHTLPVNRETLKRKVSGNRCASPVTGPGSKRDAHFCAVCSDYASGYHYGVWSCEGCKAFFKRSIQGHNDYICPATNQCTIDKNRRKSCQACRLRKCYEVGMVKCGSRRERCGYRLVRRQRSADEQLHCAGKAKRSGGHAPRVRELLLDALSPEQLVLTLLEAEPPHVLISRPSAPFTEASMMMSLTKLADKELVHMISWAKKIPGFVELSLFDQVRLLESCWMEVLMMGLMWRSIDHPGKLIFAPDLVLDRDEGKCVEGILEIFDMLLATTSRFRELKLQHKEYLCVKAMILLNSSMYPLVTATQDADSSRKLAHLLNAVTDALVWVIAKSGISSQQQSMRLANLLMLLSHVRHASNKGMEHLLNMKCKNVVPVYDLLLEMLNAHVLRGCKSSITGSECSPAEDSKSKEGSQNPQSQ
Androgen receptor (Homo sapiens), sequence (P10275 whole entry, looked up): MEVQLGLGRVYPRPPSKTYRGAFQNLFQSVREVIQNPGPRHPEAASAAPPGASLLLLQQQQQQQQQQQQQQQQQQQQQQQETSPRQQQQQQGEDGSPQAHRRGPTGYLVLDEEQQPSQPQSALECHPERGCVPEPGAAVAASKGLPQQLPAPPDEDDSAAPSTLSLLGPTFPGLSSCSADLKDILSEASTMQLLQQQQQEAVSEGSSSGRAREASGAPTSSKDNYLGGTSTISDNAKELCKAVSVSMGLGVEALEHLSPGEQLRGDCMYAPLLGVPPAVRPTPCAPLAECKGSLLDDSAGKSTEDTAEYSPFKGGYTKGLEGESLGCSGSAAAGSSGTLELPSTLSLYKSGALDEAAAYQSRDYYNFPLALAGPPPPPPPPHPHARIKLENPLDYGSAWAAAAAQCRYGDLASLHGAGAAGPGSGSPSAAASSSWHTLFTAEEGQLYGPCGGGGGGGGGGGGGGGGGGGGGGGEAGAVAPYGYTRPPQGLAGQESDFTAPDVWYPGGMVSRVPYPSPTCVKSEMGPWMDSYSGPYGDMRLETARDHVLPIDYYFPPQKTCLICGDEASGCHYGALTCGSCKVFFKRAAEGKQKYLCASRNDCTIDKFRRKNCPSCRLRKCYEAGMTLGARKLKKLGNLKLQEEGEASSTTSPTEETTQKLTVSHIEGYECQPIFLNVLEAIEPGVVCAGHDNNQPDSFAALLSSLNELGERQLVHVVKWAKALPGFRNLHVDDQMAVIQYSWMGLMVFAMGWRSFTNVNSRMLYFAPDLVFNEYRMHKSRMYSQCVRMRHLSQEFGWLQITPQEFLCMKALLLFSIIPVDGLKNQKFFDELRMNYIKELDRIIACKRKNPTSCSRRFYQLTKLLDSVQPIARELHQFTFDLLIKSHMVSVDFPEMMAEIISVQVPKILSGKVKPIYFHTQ

CCCC(=O)CC
inactive: outcome [1] | outcome [2] | outcome [3] | outcome [4] | Potency [5] | outcome [6] | outcome [7] | Potency [8]

CCCCN=C(N)N=C(N)N
inactive: outcome [1] | outcome [2] | outcome [3] | outcome [4] | Potency [5] | outcome [6] | outcome [7] | Potency [8]

Clc1ccc2c(c1)Nc1ccccc1S2
inactive: outcome [1] | outcome [2] | outcome [3] | outcome [4] | Potency [9] | outcome [7] | Potency [8] | outcome [10]

CC(C)c1cc(C(C)C)cc(C(C)C)c1
inactive: outcome [1] | outcome [2] | outcome [3] | outcome [4] | Potency [5] | outcome [6] | outcome [7] | Potency [8]

N=C(N)N
inactive: outcome [1] | outcome [2] | outcome [3] | outcome [4] | Potency [9] | outcome [7] | Potency [8]

CNCCc1ccccn1
inactive: outcome [1] | outcome [2] | outcome [3] | outcome [4] | Potency [9] | outcome [7] | Potency [8]

CSC(=O)c1cccc2nnsc12
inactive: outcome [1] | outcome [2] | outcome [3] | outcome [4] | Potency [9] | outcome [7] | Potency [8] | outcome [10]

CC1(C)C(=O)C(C)(C)C1=O
inactive: outcome [1] | outcome [2] | outcome [3] | outcome [4] | Potency [9] | outcome [7] | Potency [8] | outcome [10]

CC(C)(O)CCCC1=CCC(C=O)CC1 (stereo unspecified)
inactive: outcome [1] | outcome [2] | outcome [3] | outcome [4] | Potency [9] | outcome [7] | Potency [8]

COC(=O)N/N=C/c1c[n+]([O-])c2ccccc2[n+]1[O-]
inactive: outcome [1] | outcome [2] | outcome [3] | outcome [4] | Potency [9] | outcome [7] | Potency [8]

C=CC(=O)OCCOCCOCC
inactive: outcome [1] | outcome [2] | outcome [3] | outcome [4] | Potency [5] | outcome [6] | outcome [7] | Potency [8]

Cc1ccc(OC(=O)CC(C)C)cc1
inactive: outcome [1] | outcome [2] | outcome [3] | outcome [4] | Potency [9] | outcome [7] | Potency [8]

C=CC(=O)CC
inactive: outcome [1] | outcome [2] | outcome [3] | outcome [4] | Potency [5] | outcome [6] | outcome [7] | Potency [8]

CCN(CC)CC
inactive: outcome [1] | outcome [2] | outcome [3] | outcome [4] | Potency [9] | outcome [7] | Potency [8]

O=Cc1ccc(C(=O)O)cc1
inactive: outcome [1] | outcome [2] | outcome [3] | outcome [4] | Potency [9] | outcome [7] | Potency [8]

O=C1Nc2ccccc2C1=O
inactive: outcome [1] | outcome [2] | outcome [3] | outcome [4] | Potency [5] | outcome [6] | outcome [7]

COC(=O)c1c(C)cc(O)c(C)c1O
inactive: outcome [1] | outcome [2] | outcome [3] | outcome [4] | Potency [5] | outcome [6] | outcome [7] | Potency [8]

COc1cc(NS(=O)(=O)c2ccc(N)cc2)ncn1
inactive: outcome [1] | outcome [2] | outcome [3] | outcome [4] | Potency [9] | outcome [7] | Potency [8]

N=C(N)S(=O)O
inactive: outcome [1] | outcome [2] | outcome [3] | outcome [4] | Potency [9] | outcome [7] | Potency [8]

Cc1ccc(Br)cc1
inactive: outcome [1] | outcome [2] | outcome [3] | outcome [4] | Potency [9] | outcome [7] | Potency [8]

CCCc1ccc(O)c(OC)c1
inactive: outcome [1] | outcome [2] | outcome [3] | outcome [4] | Potency [9] | outcome [7] | Potency [8]

Cc1cc(O)c(Cl)cc1C
inactive: outcome [1] | outcome [2] | outcome [3] | outcome [4] | Potency [5] | outcome [6] | outcome [7]

N#Cc1ccccc1C#N
inactive: outcome [1] | outcome [2] | outcome [3] | outcome [4] | Potency [9] | outcome [7] | outcome [10]

CC(=O)SCC(CC(=O)c1ccc(C)cc1)C(=O)O (stereo unspecified)
inactive: outcome [1] | outcome [2] | outcome [3] | outcome [4] | Potency [5] | outcome [6] | outcome [7]

CCN1CCN(C(=O)N[C@@H](C(=O)N[C@@H]2C(=O)N3C(C(=O)O)=C(CSc4nnnn4C)CS[C@H]23)c2ccc(O)cc2)C(=O)C1=O
inactive: outcome [1] | outcome [2] | outcome [3] | outcome [4] | Potency [5] | outcome [6] | outcome [7] | Potency [8]

O=C(CCBr)N1CCN(C(=O)CCBr)CC1
inactive: outcome [1] | outcome [2] | outcome [3] | outcome [4] | Potency [9] | outcome [7] | Potency [8]

CCOC(=O)[C@H](CCc1ccccc1)N[C@H]1CS[C@H](c2cccs2)CN(CC(=O)O)C1=O
inactive: outcome [1] | outcome [2] | outcome [3] | outcome [4] | Potency [9] | outcome [7] | Potency [8] | outcome [10]

Cc1nnc(C(=O)NC(C)(C)c2nc(C(=O)NCc3ccc(F)cc3)c(O)c(=O)n2C)o1
inactive: outcome [1] | outcome [2] | outcome [3] | outcome [4] | Potency [5] | outcome [6] | outcome [7] | Potency [8]

CC(C)(C)C(=O)CCc1ccc(Cl)cc1
inactive: outcome [1] | outcome [2] | outcome [3] | outcome [4] | Potency [5] | outcome [6] | outcome [7] | Potency [8]

CC12CCCC=C1C(=O)OC2=O (stereo unspecified)
inactive: outcome [1] | outcome [2] | outcome [3] | outcome [4] | Potency [9] | outcome [7] | Potency [8] | outcome [10]

C[C@@H]1CC[C@@]2(OC1)O[C@H]1C[C@H]3[C@@H]4CC[C@H]5C[C@@H](O)CC[C@]5(C)[C@H]4CC(=O)[C@]3(C)[C@H]1[C@@H]2C
inactive: activity change, negative = cytotoxicity [1] 4.19% [at 8.39 µM] | viability change, negative = cytotoxic [2] -4.38% [at 8.39 µM] | viability change, negative = cytotoxic [3] 0.938% [at 8.39 µM] | activity change [4] -0.0264% [at 8.39 µM] | activity change, negative = inhibition [9] 0.87% [at 8.39 µM] | activity change, negative = cytotoxicity [7] 0.258% [at 8.39 µM] | activity change, negative = cytotoxicity [8] 3.8% [at 8.39 µM]

— PubChem BioAssay (Tox21)
